Experimental data as given in PubChem BioAssay AID720706 (Broad Institute, 2013).
The whole screen tested about 350,000 compounds, of which about 5,500 (1.6%) were called active.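 How the source made its calls: active means significant combined selectivity score with lowered wild-type GFP, culture density cut under 30%, mutant RFP and density less affected; inactive means any of these conditions unmet.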 For the sample, actives were picked, then their nearest neighbours and some compounds at random.

Assay: GFP drop in mixed WT/humanized-ribosome E. coli culture – GFP/RFP fluorescence, OD600, single point, bacterial rRNA inhibitor project, primary screen (AID 720706)
Details: E. coli WT GFP vs humanized-ribosome RFP mutants, 24 h; GFP signal change (wild-type ribosome): stronger effect = lower value, DMSO median 0, no signal -100; OD600 change: measured here: OD600 growth, DMSO median 0, no signal -100; RFP signal change: measured here: RFP humanized mutant strains, DMSO median 0, no signal -100, concentration not given here

| Compound | GFP signal change (wild-type ribosome) | OD600 change [%] | RFP signal change [%] |
| --- | --- | --- | --- |
| Cc1cc(C)n2nc(SCC(=O)NC(=O)NCc3ccco3)nc2n1 | 24.5% (inactive) | 11.7 | -0.644 |
| Cc1nn(-c2ccccc2)c(Cl)c1/C=C/C(=O)c1ccc(O)cc1 | -25.9% (active) | -19.6 | -0.656 |
| CN(C(=O)CN1C(=O)/C(=C/c2ccc(Cl)cc2)SC1=S)C1CCS(=O)(=O)C1 (configuration not stated) | 15.8% (inactive) | 11 | 0.337 |
| CCCCCn1nnnc1-c1nc2cc3ccccc3cc2[nH]c1=O | -19.2% (active) | -5.54 | 8.22 |
| Cc1ccc(S(=O)(=O)NCCCn2ccnc2)cc1C(=O)NC(C)C | 10.7% (inactive) | 7.94 | -1.51 |
| COc1cccc(-c2ccc3c(c2)[C@@H]2[C@@H](CCN2C(=O)CN2CCOCC2)[C@H](CO)N3)c1 | -1.73% (inactive) | 12.1 | -1.6 |
| C[C@H]1CN([C@@H](C)CO)C(=O)Cc2cc(NC(=O)C3CC3)ccc2O[C@H]1CN(C)S(=O)(=O)c1ccc(Cl)cc1 | -2.58% (inactive) | -5.07 | 2.87 |
| COc1cc(OC)c(OC)cc1CN1CCN(C(=O)c2cccc3ccccc23)CC1 | 9.36% (inactive) | 7.23 | 0.512 |
| CC(C)(C)OC(=O)N1CCC(NC(=O)c2[nH]cnc2C(=O)N[C@@H](Cc2ccccc2)C(=O)OCc2ccccc2)CC1 | 12.4% (inactive) | -1.46 | 0.755 |
| O=C(CCC(=O)c1cccs1)Nc1nc2ccccc2s1 | -21.4% (active) | -16.4 | -0.615 |
| Cc1noc(C)c1S(=O)(=O)Nc1ccc2c(c1)C(=O)N([C@@H](C)CO)C[C@@H](C)[C@@H](CN(C)C)O2 | 5.72% (inactive) | -2.97 | -0.906 |
| COc1ccc(C(C)(O)c2nc(-c3ccc(C)c(C)c3)cs2)cc1 (configuration not stated) | -26.3% (inactive) | -43.5 | 0.438 |
| O=C(c1cccc(F)c1)N1CC(=O)N2[C@H](C1)[C@@H](c1ccc(C#Cc3ccc(F)cc3)cc1)[C@@H]2CO | 1.74% (inactive) | -7.67 | 4.35 |
| COc1ccc(CNS(=O)(=O)c2ccc(-c3cnc(C4CC4)o3)cc2)cc1 | -6.21% (inactive) | -8.89 | -0.493 |
| Cc1cc(-c2ccc(C)c(S(=O)(=O)NCCCN(Cc3ccccc3)C(C)C)c2)on1 | -6% (inactive) | -18.2 | 1.25 |
| OC[C@@H]1CN(Cc2cccs2)C[C@H](n2cnc3c(NC4CCCC4)ncnc32)O1 | -2.42% (inactive) | -4.54 | 4.82 |
| C/C=C/c1cnc2c(c1)C(=O)N([C@H](C)CO)C[C@H](C)[C@H](CN(C)C(=O)c1cccc(F)c1)O2 | 2.26% (inactive) | 2.83 | -3.73 |
| Cc1cccc(NC(=O)c2ccc(S(=O)(=O)N(C)c3ccccc3)cc2)n1 | -16.8% (active) | -25 | 1.23 |
| O=C(Nc1ccc(C2CC2(Cl)Cl)cc1)c1cccc([N+](=O)[O-])c1 (configuration not stated) | -27.9% (active) | -19.1 | -6.25 |
| CCCNC(=O)N(C)C[C@H]1Oc2ncc(-c3ccc(C(=O)N(C)C)cc3)cc2C(=O)N([C@@H](C)CO)C[C@@H]1C | 6.11% (inactive) | 12.2 | -1.77 |
| CC1CCCC(NC(=O)COC(=O)[C@@H]2CC(O)CN2S(=O)(=O)c2ccc3c(c2)OCCO3)C1C (some centres not stated) | -31.5% (active) | -14.6 | -2.13 |
| O=S1(=O)CCOC[C@H](Cc2ccccc2)N1Cc1ccccc1Br | -13.5% (inactive) | -12.2 | -2.23 |

| Compound | GFP signal change (wild-type ribosome) | OD600 change [%] | RFP signal change [%] |
| --- | --- | --- | --- |
| Cc1ccccc1-c1ccc([C@H]2[C@@H](CO)N3C(=O)CN(C(=O)c4cccnc4)C[C@@H]23)cc1 | 3.51% (inactive) | 8.18 | -0.0435 |
| Cc1onc(-c2c(Cl)cccc2Cl)c1C(=O)NNC(=O)c1c(-c2c(Cl)cccc2Cl)noc1C | -35.2% (active) | -26.9 | 1.07 |
| CNC[C@@H]1Oc2c(NC(=O)Nc3ccc(F)cc3)cccc2C(=O)N([C@@H](C)CO)C[C@@H]1C | 0.51% (inactive) | 5.77 | -0.32 |
| C[C@H](CO)N1C[C@H](C)[C@H](CN(C)C(=O)C2CC2)Oc2cc(-c3cccnc3)ccc2S1(=O)=O | -1.18% (inactive) | 3.4 | 0.533 |
| COc1cccc(/C=C/C(=O)Nc2ccc3c(c2)OCCO3)c1 | -29.5% (active) | -2.39 | 4.27 |
| O=C(CCc1c[nH]c2ccccc12)NCCOc1ccccc1 | 7.54% (inactive) | 3.6 | 0.609 |
| CN1CCN(C(=O)c2ccc(-c3ccc(Br)cc3)o2)CC1 | -5.31% (inactive) | -1.78 | 2.79 |
| C[C@@H]1CN([C@@H](C)CO)S(=O)(=O)c2ccc(C#C[C@@H](C)O)cc2O[C@@H]1CN(C)CC1CC1 | 1.29% (inactive) | -4.39 | -1.26 |
| Cc1ccccc1CN1C(=O)CSCC1(C)C(=O)Nc1c(C)cccc1C (configuration not stated) | -3.76% (inactive) | 8.15 | 2.11 |
| NC(=O)c1ccc(CN2CCC(Cc3ccccc3)CC2)cc1 | 20.9% (inactive) | 10.4 | 1.24 |
| COC(=O)c1c(C(=O)OC)c2n(c1C)CCS2 | -22.3% (active) | -9.31 | -5.79 |
| NS(=O)(=O)c1cccc(NC(=O)CSc2nc3ccccc3n2-c2ccccc2)c1 | -43.3% (active) | -4.95 | 0.431 |
| COc1ccc2c3c([nH]c2c1)[C@@H](CO)N(C(=O)C1CC1)CC31CCN(C(=O)c2ccncc2)CC1 | 4.87% (inactive) | 6.99 | -3.09 |
| COc1ccc(CN(C)C[C@H]2OCc3cn(nn3)CCCC(=O)N([C@@H](C)CO)C[C@@H]2C)cc1 | -0.663% (inactive) | 4.94 | -1.83 |
| C[C@@H]1CN([C@H](C)CO)C(=O)c2cccc(NC(=O)Nc3ccc(F)cc3)c2O[C@@H]1CN(C)C(=O)Nc1ccc(C(F)(F)F)cc1 | -3.92% (inactive) | -1.07 | -2.09 |
| C[C@H](CO)N1C[C@H](C)[C@@H](CN(C)S(=O)(=O)c2ccc(Cl)cc2)Oc2ccc(NS(=O)(=O)c3cccs3)cc2CC1=O | -3.83% (inactive) | -15.4 | 2.4 |
| O=C(COC(=O)Cc1c[nH]c2ccccc12)NCCc1ccccc1 | 1.61% (inactive) | -7.07 | 1.57 |
| C=CCn1c(-c2sc(-c3ccccc3)nc2C)n[nH]c1=S | -24.3% (active) | -5.31 | 7.62 |
| CCCOc1ccc(F)cc1-c1cc(C(=O)Nc2ccc(F)c(Cl)c2)[nH]n1 | -11.9% (inactive) | -20.4 | 8.72 |
| Cc1ccc(C(=O)NC(=S)NCc2cccnc2)cc1 | -23.8% (inactive) | -23.8 | 5.91 |
| O=C(NC(=S)Nc1ncccn1)c1ccccc1Br | -2.07% (inactive) | 4.96 | -3.8 |
| COc1ccc(NC(=O)N(C)C[C@@H]2Oc3ccc(NS(=O)(=O)c4ccc(Cl)cc4)cc3C(=O)N([C@H](C)CO)C[C@@H]2C)cc1 | -1.87% (inactive) | -3.81 | 4.46 |

| Compound | GFP signal change (wild-type ribosome) | OD600 change [%] | RFP signal change [%] |
| --- | --- | --- | --- |
| O=C(NCc1ccccc1Cl)NC(=O)c1csc([N+](=O)[O-])c1 | 12.9% (inactive) | 2.99 | 1.52 |
| COc1ccccc1N1CCN(Cc2cc(OC)c3c(c2)OCO3)CC1 | -2.5% (inactive) | -4.28 | -3.78 |
| FC(F)Oc1ccc(NC(=S)NCc2ccco2)cc1Cl | -29.1% (active) | -8.22 | 5.68 |
| Cc1nc2ccc(NC(=O)c3cccc(S(=O)(=O)N4CCOCC4)c3)cc2s1 | -8.91% (inactive) | -4.27 | -0.693 |
| COc1ccc2c3c(n(C)c2c1)[C@H](CO)NCC31CN(Cc2cc(F)ccc2F)C1 | -2.04% (inactive) | 1.28 | 1.51 |
| O=C(C[C@H]1CC[C@@H]2[C@H](COC[C@H](O)CN2S(=O)(=O)c2ccccc2)O1)N1CCOCC1 | 6.11% (inactive) | 11.2 | -4.33 |
| CN1c2ccc(-c3ccccc3F)cc2[C@@H]2[C@@H](CCN2C(=O)CN2CCOCC2)[C@H]1CO | -2.46% (inactive) | -0.94 | -0.302 |
| C[C@H]1CCCCO[C@@H](CN(C)C(=O)Nc2cccc3ccccc23)[C@@H](C)CN([C@@H](C)CO)C(=O)c2cc(NS(=O)(=O)c3cn(C)cn3)ccc2O1 | 0.08% (inactive) | -14.1 | 8.18 |
| C=CCOC(=O)N1CCC2CC1c1cc(-c3ccc(OC)cc3)ccc12 (configuration not stated) | 3.93% (inactive) | 0.963 | -4.99 |
| COc1ccc(C(=O)C2CCCN(C(=O)c3ccc(OC)o3)C2)c(C)c1 (configuration not stated) | -3.94% (inactive) | -8.41 | -1.22 |
| C[C@H](CO)N1C[C@H](C)[C@H](CN(C)C(=O)C2CC2)OCc2ccccc2-c2ccccc2C1=O | 3.14% (inactive) | 2.12 | -2.73 |
| CC(=O)N1C[C@@H]2C(c3ccccc3)[C@@H](C1)N2C(=O)NC(C)C (some centres not stated) | 1.98% (inactive) | 3.76 | -1.21 |
| COc1ccc(S(=O)(=O)Nc2ccc3c(c2)CC(=O)N([C@H](C)CO)C[C@H](C)[C@H](CN(C)Cc2ccc(C(F)(F)F)cc2)O3)cc1 | -1.22% (inactive) | -12.1 | 0.965 |
| C[C@H]1CN([C@@H](C)CO)C(=O)c2c(c3ccccc3n2C)-c2ccccc2CO[C@@H]1CN(C)CC1CCCCC1 | -7.33% (inactive) | -38.8 | 12.5 |
| CC(=O)N1N=C(c2ccccc2)OC1c1cccnc1 (configuration not stated) | 9.41% (inactive) | -5.18 | -3.3 |
| Brc1ccccc1CN1CCC(Cc2ccccc2)CC1 | -24.7% (active) | -12 | -3.42 |
| CN(C)CC(=O)N1[C@H](C#N)[C@H](c2ccccc2-c2cccc(C(=O)N(C)C)c2)[C@@H]1CO | 3.14% (inactive) | 9.94 | -2.26 |
| COc1cccc(CC(=O)N2CCN(C(=O)C(=O)c3cccc(C(F)(F)F)c3)CC2)c1 | -2.93% (inactive) | -8.1 | 7.12 |
| COCCCNc1ccn2nc(-c3ccc(CC(C)C)cc3)cc2n1 | -26.9% (inactive) | -34.5 | 0.31 |
| COc1ccc(/C=C/C(=O)Nc2ccc(C34CC5CC(CC(O)(C5)C3)C4)cc2)cc1OC | -3.43% (inactive) | -9.24 | 7.24 |
